Compounds without any hit were thinned out: in the full panel of roughly 83,000, 20% have a hit.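 Method: cells in 96-well plates; compound added at one concentration; 48 h incubation; percent growth measured; values under 10 scored active.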 Activity calls are given as the source filed them.
System: OVCAR-5 ovarian
Test: NCI-60 one-dose screen, 48 h (100 = growth as untreated, 0 = no growth, -100 = all killed)
Conditions: 10 µM

SMILES	growth
COc1ccc(-c2nc(-c3nc4ccc(Cl)cc4[nH]3)c3ccccn23)cc1	82.5% (inactive)
O=C(O)c1ccc(P(=O)(O)O)c([N+](=O)[O-])c1	107% (inactive)
COc1ccc2c(c1)N(CCO)C1=C(C(=O)OC1)C2c1ccc(OC)c(OC)c1 (centres undefined)	47.7% (inactive)
CC(=O)O[C@]1(C)CC[C@H]2[C@H](CNCCc3ccc(Cl)cc3)C(=O)O[C@@H]2C2=C(C)C(=O)C[C@H]21	100% (inactive)
COc1ccc(Cl)cc1-n1nnc(-c2nc3ccccc3[nH]2)c1N	96.2% (inactive)
O=C1/C(=C\c2ccc(F)cc2)CN(C(=O)c2ccccc2)C/C1=C\c1ccc(F)cc1	78.6% (inactive)
CCC(=O)N1C/C(=C/c2ccc(Cl)cc2)C(=O)/C(=C/c2ccc(Cl)cc2)C1	2.37% (active)
COc1cc(C2CC(c3ccc(Nc4ccnc5cc(Cl)ccc45)cc3)=NN2c2ccc(Cl)cc2)cc(OC)c1OC (centres undefined)	80.6% (inactive)
COc1cc(NC(=O)CCSc2nc3ccc(C)cc3c(=O)n2Cc2ccccc2)cc(OC)c1OC	94.2% (inactive)
COc1cc(Nc2ncnc(Nc3ccc4c(n3)NC(=O)C(C)(C)O4)n2)cc(OC)c1OC	29.3% (inactive)
C[C@@H]1C=C2C(=O)O[C@@H]3CC[C@H](C1)[C@]23O	104% (inactive)
N#CCCN1C/C(=C/c2ccc(Cl)cc2)C(=O)/C(=C/c2ccc(Cl)cc2)C1	4.05% (active)
Cc1[nH]nc2c1C(c1cnn(C)c1)C(C#N)=C(N)O2 (centres undefined)	109% (inactive)
O=C(Nc1nc2ccc(F)cc2s1)c1cc(-c2ccc(F)cc2)n2nc(-c3ccccc3)cc2n1	107% (inactive)
COc1ccc(-c2nc(-c3nc4cc(Cl)c(Cl)cc4[nH]3)c3ccccn23)cc1	91.6% (inactive)
Cc1ccc(CC#N)cc1C	88.8% (inactive)
O=C1/C(=C\c2ccc(Cl)cc2)CN(C(=S)Nc2ccccc2)C/C1=C\c1ccc(Cl)cc1	-74.1% (active)
C#Cc1ccc(-n2c(/C=C/c3ccc4ccccc4n3)nc3ncccc3c2=O)cc1	-4.33% (active)
N#CCCN1C/C(=C/c2ccccc2)C(=O)/C(=C/c2ccccc2)C1	84.4% (inactive)
CCC(=O)N1C/C(=C/c2ccc(OC)cc2)C(=O)/C(=C/c2ccc(OC)cc2)C1	96.1% (inactive)

SMILES	growth
Cc1ccc(C)c(C(O)(c2cc(C)ccc2C)C2(O)CCCCC2)c1	97.9% (inactive)
O=C1/C(=C\c2ccc(F)cc2)CN(C(=O)c2ccc([N+](=O)[O-])cc2)C/C1=C\c1ccc(F)cc1	77.1% (inactive)
CC(=O)OCc1cc(-c2nc3ccccc3[nH]c2=O)nn1-c1ccc(Cl)cc1	99.6% (inactive)
O=C1/C(=C\c2ccc(Cl)cc2)CN(C(=O)c2ccccc2)C/C1=C\c1ccc(Cl)cc1	83.8% (inactive)
CC(C)(C)c1cc(Br)cc(C(C)(C)C)c1O	111% (inactive)
C#Cc1ccc(-n2c(/C=C/c3ccc(C(F)(F)F)cc3)nc3ncccc3c2=O)cc1	68.8% (inactive)
CC/C(=C(/c1ccc(OCCN(C)C)cc1)c1ccc(OC(=O)CCCCC(=O)c2c(C)[nH]c(/C=C3\N=C(c4ccc[nH]4)C=C3OC)c2C)cc1)c1ccccc1	91.3% (inactive)
CSc1nn(-c2ccccc2)c2ncnc(Oc3ccccc3)c12	96.2% (inactive)
COc1cc(/C=C\c2cc(OC)c(OC)c(OC)c2)cc(NS(=O)(=O)c2ccc(Cl)cc2)c1OC	45% (inactive)
COc1ccc(/C=C2/CN(CCC#N)C/C(=C\c3ccc(OC)cc3)C2=O)cc1	59.7% (inactive)
c1ccc(CP(Cc2ccccc2)c2ccccc2)cc1	102% (inactive)
COc1ccc(-c2nc(-c3nc4cc(Cl)c(F)cc4[nH]3)c3ccccn23)cc1	98% (inactive)
Cc1nc2ccccc2c(N)c1-c1cc(C)c2c(C)nc3ccccc3c2n1	32.4% (inactive)
CC1(C)CCC(=NNC(N)=S)CC1	109% (inactive)
Nc1nc(Nc2ccccc2)n[nH]1	103% (inactive)
CCOC(=O)N1C/C(=C/c2ccc(OC)cc2)C(=O)/C(=C/c2ccc(OC)cc2)C1	95% (inactive)
CC(=O)n1c(-c2ccc(Cl)c(Cl)c2)cn(-c2ccc(Cl)cc2)c1=O	42.4% (inactive)
N=C(N)c1ccc(-c2ccc(-c3ccco3)o2)cc1	79% (inactive)
COc1ccc(/C=C/C(C)=N/OCC(=O)O)cc1	109% (inactive)
